The nature of assay [1]: NCI Yeast Anticancer Drug Screen. Data for the rad50 strain (AID 155).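 Note: 0% = growth of vehicle-only cultures of the same strain.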 The following applies: S. cerevisiae rad50 strain growth inhibition; at 50.0 µM; active compounds read high. In a few lines:
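A DNA repair-deficient yeast mutant serves as the test organism; compound-induced growth inhibition is calculated against vehicle-treated cells.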

Assay [2] is described as follows: NCI Yeast Anticancer Drug Screen. Data for the mec2-1 strain (AID 157). The following applies: S. cerevisiae mec2-1 strain, at 50.0 µM, active compounds read high. In a few lines:
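Compounds were applied to mec2-1 yeast cells. Their growth was then compared with that of vehicle-treated cultures to give growth inhibition.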

Assay [3] can be described thus: NCI Yeast Anticancer Drug Screen. Data for the sgs1 mgt1 strain (AID 161).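 Note: 0% = growth of cultures given vehicle only.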 The conditions noted are these: S. cerevisiae sgs1 mgt1 strain, at 50.0 µM, active compounds read high. An outline of the steps:
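Yeast cells carrying a defined DNA-repair defect were exposed to test compounds. Growth inhibition was measured relative to vehicle-treated controls.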

The nature of assay [4]: NCI Yeast Anticancer Drug Screen. Data for the cln2 rad14 strain (AID 165).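 Note: 0% = growth equal to vehicle treated cultures.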 The conditions noted are these: S. cerevisiae cln2 rad14 strain, at 50.0 µM, active compounds read high. An outline of the steps: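 Strain: cln2 rad14 yeast, altered in cell cycle control and DNA damage repair. Read-out: growth inhibition vs vehicle.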
Assay [5] is described as follows: NCI Yeast Anticancer Drug Screen. Data for the bub3 strain (AID 167). The following applies: S. cerevisiae bub3 mutant strain, at 50.0 µM, active compounds read high. In a few lines: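 Inhibition values come from growth of compound-treated mutant yeast normalised to vehicle-treated controls.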
Assay [6] can be described thus: NCI Yeast Anticancer Drug Screen. Data for the mlh1 rad18 strain (AID 175). The following applies: S. cerevisiae mlh1 rad18 strain growth inhibition; at 50.0 µM; active compounds read high. In a few lines:
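A repair-deficient yeast strain is exposed to test compound, and growth is scored relative to vehicle-treated controls.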

Compounds without any hit were thinned out: in the full panel of roughly 79,000, 15% have a hit. Unmarked numbers belong to inactive results. Active and inactive are the calls of the source. Cut-off read from the data, not from the text of the source: active = growth inhibition above about 70%; inactive = the rest. *1 amine or outer side, *2 acyl side, *3 side chain or, on linkers, in order; H or OH if unused. Where a SMILES comes first, the peptide text is derived from it. Bridges are numbered along the chain shown (N, C = ends). [ ]: non-standard residue; d: D form. The star is where a group is joined. ξ: configuration not given here. Fmoc = O=C(OCC1c2ccccc2-c2ccccc21)*; X9 = O=C(C(CCCCNO[*:3])N[*:1])[*:2]; ξW = NC(Cc1c[nH]c2ccccc12)C(=O)O; ξP = O=C(O)C1CCCN1

With `O=S(=O)(O)c1cc(N=Nc2cc(S(=O)(=O)O)c3cccnc3c2O)ccc1/C=C/c1ccc(N=Nc2cc(S(=O)(=O)O)c3cccnc3c2O)cc1S(=O)(=O)O.[Cu+2].[Na+]`, the growth inhibition is 18.5% in assay [1]; 18.2% in assay [2]; 34.6% in assay [3]; 25% in assay [4]; -11.2% in assay [5]; 9.25% in assay [6].
Take `C[C@H]1C(=O)CCC2[C@]3(C)CCC4(CO)[C@@H]5CC(C)(C)C(=O)C[C@]5(C)CC[C@]4(C)C3CC[C@@]21C` (stereo not given in full): the growth inhibition was -26.5% in assay [1]; -25.6% in assay [2]; -28.1% in assay [3]; 3.35% in assay [4]; -40.9% in assay [5]; 0.4% in assay [6].
For `COc1ccccc1C(=O)c1ccccc1`, the growth inhibition in assay [1] was -27.4%; in assay [2], -7.3%; in assay [3], -3.4%; in assay [4], -14.9%; in assay [5], -20.1%; in assay [6] it was -11.2%.
Take `COc1cc2c(C)nc3c4cc5c(cc4ccc3c2cc1OC)OCO5`: the growth inhibition in assay [1] was -12.4%; in assay [2] it was 8.2%; in assay [3], 18.2%; in assay [4], -41.9%; in assay [5], 40.2%; in assay [6], 1%.
`CC(=O)c1ccc([C@H](O)[C@H](CO)NC(=O)C(Cl)Cl)cc1`: the growth inhibition in assay [1] is -1.1%; in assay [2], 0.45%; in assay [3] it was 6.95%; in assay [4], -57.4%; in assay [5], -21.6%; in assay [6], -16.2%.
On to `COc1cc2c[n+]3c4c(cccc4c2cc1OC)CC3`, for which the growth inhibition was 5.75% in assay [1]; 0.55% in assay [2]; 1.15% in assay [3]; -2.7% in assay [4]; 3.2% in assay [5]; -13.7% in assay [6].
`NC(=O)CNC(=O)C1CCCN1C(=O)C1CCCCNOC(=O)CC[C@@H](NC(=O)OCC2c3ccccc3-c3ccccc32)C(=O)NC(Cc2c[nH]c3ccccc23)C(=O)N1` (stereo not given in full) (Fmoc-[dE][ξW][X9][ξP]G-NH2; ester 1-3): the growth inhibition was -10.2% in assay [1]; -15.8% in assay [2]; -6.55% in assay [3]; 24.1% in assay [4]; -16.2% in assay [5]; -19.6% in assay [6].
With `O=C(CO)c1ccc([N+](=O)[O-])cc1`, the growth inhibition in assay [1] was 16.8%; in assay [2] it was 34.3%; in assay [3], 1.85%; in assay [4], 7.5%; in assay [5], 13.4%; in assay [6] it was 40.4%.
Turning to `O=C(OC(CN1CCCCC1)CN1CCCc2ccccc21)C(O)C(O)C(O)(CO)C(=O)OC(CN1CCCCC1)CN1CCCc2ccccc21` (stereo not given), the growth inhibition was 15.4% in assay [1]; 7.05% in assay [2]; 43.8% in assay [3]; 1.8% in assay [4]; 7.95% in assay [5]; 41.1% in assay [6].
Consider `Oc1ccc2ccccc2c1C(c1cccc2ccccc12)N1CCCCC1` (stereo not given), for which the growth inhibition in assay [1] is 16.1%; in assay [2], 1.4%; in assay [3] it was 9.7%; in assay [4], 3.2%; in assay [5], 16.1%; in assay [6], 53.8%.
With `CCCNC(=O)c1cccc2c1-c1ccccc1C2=O`, the growth inhibition in assay [1] is -0.55%; in assay [2] it was 3.85%; in assay [3] it was -2.65%; in assay [4], -1.7%; in assay [5], 4.65%; in assay [6] it was -1.45%.
Consider `CCC(=O)Nc1nnc(SCCCCCCCCCCSc2nnc(NC(=O)CC)s2)s1`, for which the growth inhibition is 20.6% in assay [1]; 4.95% in assay [2]; 17.7% in assay [3]; 19.3% in assay [4]; -2.5% in assay [5]; 21.5% in assay [6].
In the case of `CCOc1cccc(C=Nc2ccccc2SSc2ccccc2N=Cc2cccc(OCC)c2O)c1O`, the growth inhibition was 42.2% in assay [1]; 18.6% in assay [2]; 61.5% in assay [3]; 2.85% in assay [4]; 68.6% in assay [5]; 68.5% in assay [6].
With `CCCCCCCCc1cc(CN2CCOCC2)c(O)c(CN2CCOCC2)c1`, the growth inhibition in assay [1] was 25.1%; in assay [2], 14.6%; in assay [3], 22.2%; in assay [4], 24.4%; in assay [5] it was 12.8%; in assay [6], 21.6%.
Regarding `COC1=C(OC)C(=O)c2cc(SC)c(=O)c(SC)cc2C1=O`, the growth inhibition in assay [1] was -54.8%; in assay [2] it was -29.2%; in assay [3], -40.5%; in assay [4] it was -22.1%; in assay [5], -54.6%; in assay [6], -60.2%.
With `Cc1ccc(S(=O)(=O)N/N=c2/sc3ccccc3n2C)cc1`, the growth inhibition in assay [1] was -35%; in assay [2], -19.1%; in assay [3], -33.5%; in assay [4], -7.85%; in assay [5], -8.2%; in assay [6], -22.3%.
For the molecule `CCN(CC)CCOC(=O)c1c2nc3c(C(=O)OCCN(CC)CC)ccc(C)c3oc-2c(C)c(=O)c1N`, the growth inhibition is 79.5% (active) in assay [1]; 35.9% in assay [2]; 42.1% in assay [3]; -5.2% in assay [4]; 61.9% in assay [5]; 36.3% in assay [6].
On to `O=c1c(Cl)cc(Cl)cn1S(=O)(=O)c1ccc([N+](=O)[O-])cc1`, for which the growth inhibition in assay [1] was 99.1% (active); in assay [2] it was 95.3% (active); in assay [3], 98.9% (active); in assay [4], 98.7% (active); in assay [5], 97.7% (active); in assay [6], 98.9% (active).
`COC(=O)C(Cc1c[nH]c2ccccc12)NC(=O)c1ccccc1NC(=O)OCc1ccccc1` (stereo not given): the growth inhibition in assay [1] was 5.85%; in assay [2] it was -13.1%; in assay [3], 9.15%; in assay [4], -14.1%; in assay [5], 15.1%; in assay [6], 7.65%.
Consider `COC(=O)C1CCC(C)(C(N)=O)C1(C)C` (stereo not given), for which the growth inhibition in assay [1] is 16%; in assay [2] it was 3%; in assay [3], -10.9%; in assay [4], -37.8%; in assay [5], 5.25%; in assay [6] it was 9.7%.

These data come from PubChem BioAssay (NCI).
